Consider 32 compounds from ChEMBL document CHEMBL3433997, “St. Jude Leishmania screening dataset” (2016).

Type in all cases: functional
Test [1] addresses Solute carrier family 2, facilitated glucose transporter member 1 (Homo sapiens) (UniProt P11166). Description: ST_JUDE_LEISH: Cytotoxicity at 2uM final concentration against transgenic Leishmania Mexicana promastigotes LmGLUT1 that are glucose transport deficient and complemented with the human glucose transporter GLUT1. Activity is measured by DNA content using SYBR green in vitro.

In test [2] the target is Hexose transporter 1 (Plasmodium falciparum) (UniProt O97467). As to the kind of experiment: ST_JUDE_LEISH: Cytotoxicity at 2uM final concentration against transgenic Leishmania Mexicana promastigotes LmPfHT that are glucose transport deficient and complemented with the Plasmodium falciparum hexose transporter. Activity is measured by DNA content using SYBR green in vitro.

Test [3] concerns the target Glucose transporter (Leishmania mexicana) (UniProt O61059). Description: ST_JUDE_LEISH: Cytotoxicity at 2uM final concentration against transgenic Leishmania Mexicana promastigotes LmGT2 that are glucose transport deficient and complemented with the L. Mexicana glucose transporter 2. Activity is measured by DNA content using SYBR green in vitro.

A word on the inhibition: it is the change of the read-out against control, counted positive when it falls.

Solute carrier family 2, facilitated glucose transporter member 1 (Homo sapiens), sequence (P11166 whole entry): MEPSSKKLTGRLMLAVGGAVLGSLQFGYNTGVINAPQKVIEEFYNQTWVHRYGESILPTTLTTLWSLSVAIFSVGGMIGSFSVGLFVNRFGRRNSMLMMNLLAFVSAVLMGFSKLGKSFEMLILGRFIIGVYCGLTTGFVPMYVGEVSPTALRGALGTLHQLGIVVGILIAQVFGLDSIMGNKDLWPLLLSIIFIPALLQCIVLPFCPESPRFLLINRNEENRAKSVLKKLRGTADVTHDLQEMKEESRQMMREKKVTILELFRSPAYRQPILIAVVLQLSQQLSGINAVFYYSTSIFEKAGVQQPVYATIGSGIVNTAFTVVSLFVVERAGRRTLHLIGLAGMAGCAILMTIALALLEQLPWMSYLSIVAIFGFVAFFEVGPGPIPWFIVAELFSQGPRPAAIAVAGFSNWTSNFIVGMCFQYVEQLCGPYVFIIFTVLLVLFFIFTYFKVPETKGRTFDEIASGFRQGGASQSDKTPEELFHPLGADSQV

As for `O=C(Nc1cccc(-c2ccc(-c3nc4cc(F)ccc4[nH]3)cc2)c1)c1cccnc1`, the inhibition amounted to 7.59% in test [1], 7.21% in test [2] and 6.47% in test [3].

Take `C[C@@H]1CC[C@H](NC(=O)[C@H](CC2CCCC2)NC(=O)N2CCNCC2)C(=O)CN1S(=O)(=O)c1ccccn1`: the inhibition in test [1] was 1.44%; in test [2] it was 0.17%; in test [3], -0.32%.

For `CC1(C)NC(N)=NC(=N)N1OCCSc1ccc(Cl)c(Cl)c1`, the inhibition in test [1] turned out to be 5.92%; in test [2], 7.48%; in test [3] it was 9.66%.

For `OC(CNCc1ccccc1Oc1ccccc1)c1cccc(C(F)(F)F)c1` (stereo unspecified), the values for the inhibition in test [1], in test [2] and in test [3] were 3.95%, 2.2% and 0.07%, respectively.

In the case of `Cn1cncc1CCN(Cc1ccc(-c2ccc(C(F)(F)F)cc2)cc1)C(=O)Cn1c(CCc2cccc(F)c2F)cc(=O)c2cccnc21`, the inhibition is 1.83% in test [1], 2.38% in test [2] and -0.14% in test [3].

For `O=C1O[C@H](c2ccccc2)[C@H](c2ccccc2)N(C(=O)OCc2ccccc2)[C@H]1Cc1ccccc1C1CCCC1`, the inhibition was determined as 1.05% in test [1], 2.14% in test [2] and 1.27% in test [3].

As to `CCC(C)CC(=O)Nc1ccc(OC)c(S(=O)(=O)N[C@@H]2CCN(C#N)C2)c1` (stereo partly specified), the inhibition is -0.28% in test [1], -0.4% in test [2] and -0.94% in test [3].

As for `Cc1[nH]c(C)c(-c2ccc(-c3ccc(OC(F)(F)F)cc3)cc2)c(=O)c1Cl`, the values for the inhibition in test [1], in test [2] and in test [3] were 4.71%, 3.77% and -2.04%, respectively.

`Cc1cccc2nc(-c3ccc(-c4cccc(CNCCCNS(C)(=O)=O)c4)s3)[nH]c12`: the inhibition is 0.75% in test [1], 2.35% in test [2] and -2.06% in test [3].

Turning to `Oc1ccc(-c2nc3c(N4CCN(Cc5ccccc5)CC4)cccc3n2C2CCNCC2)cc1`, the results for the inhibition in test [1], in test [2] and in test [3] were 3.29%, 7.64% and 2.62%, respectively.

In the case of `CCCCN(CCCC)CCC(O)C(=Cc1ccc(Cl)cc1Cl)c1ccc(C(F)(F)F)cc1N` (stereo unspecified), the inhibition in test [1] was -0.65%; in test [2], 0.65%; in test [3], 0.7%.

As to `Fc1cccc(COc2ccc(-n3ccc4c(NCCCn5ccnc5)ncnc43)cc2Cl)n1`, the inhibition was found to be 1.74% in test [1], 2.45% in test [2] and 1.59% in test [3].

Take `C#CCN(Cc1ccc2[nH]c(N)nc(=O)c2c1)c1ccc(C(=O)N[C@@H](CCC(=O)O)C(=O)O)cc1`: the inhibition is 4.21% in test [1], 3.35% in test [2] and 3.66% in test [3].

Turning to `O=C(NCCc1ccc(Cl)c(Cl)c1)C1CCCN(C(=O)c2ccc(O)c(-c3ccc(Cl)c(Cl)c3)c2)C1` (stereo unspecified), the inhibition in test [1] worked out at 1.33%; in test [2], 2.53%; in test [3] it was 4.3%.

For the compound `Cc1cc(-c2nc3cc(C(=N)N)ccc3[nH]2)c(C)cc1-c1nc2cc(C(=N)N)ccc2[nH]1`, the inhibition in test [1] came to 4.57%; in test [2], 3.95%; in test [3], 0.94%.

For `CC1(C)C(=O)Nc2ccc3c(c21)CC1SC(=O)NN=C31` (stereo unspecified), the inhibition is -0.91% in test [1], 0.11% in test [2] and 0.01% in test [3].

Take `c1ccc(-c2cccc(-c3ccccn3)n2)nc1`: the inhibition worked out at 3.92% in test [1], 2.46% in test [2] and 2.49% in test [3].

Consider `COc1cc(Nc2nc(N)n(C(=O)c3ccc4c(c3)OCO4)n2)cc(OC)c1OC`, for which the inhibition in test [1] was found to be 15.3%; in test [2] it was 9.11%; in test [3] it was 0.33%.

Turning to `c1ccc(C(c2cccs2)N2CCN(Cc3ccc(OCCCN4CCCCC4)cc3)CC2)cc1` (stereo unspecified), the inhibition in test [1] came out at 7.65%; in test [2], 6.22%; in test [3] it was 5.51%.

`CCCCCCCN1CCC(NC(=O)Nc2ccnc3ccc(OC)cc23)C(C(=O)OCC)C1` (stereo unspecified): the inhibition in test [1] was -2.21%; in test [2] it was 0%; in test [3] it was -2.59%.

Take `CC(=O)/N=C1\N=C(NC(C)=O)NC(C)(C)N1OCCCOc1ccc(Cl)c(Cl)c1`: the results for the inhibition in test [1], in test [2] and in test [3] were 1.53%, 1.27% and 1.47%, respectively.

`COc1ccc(CCCON2C(=N)N=C(N)NC2(C)C)cc1`: the inhibition in test [1] stood at 16.7%; in test [2] it was 23%; in test [3], 18%.

For `Oc1ccc(Nc2nc(NCc3ccccc3)c3ccccc3n2)cc1`, the figures for the inhibition in test [1], in test [2] and in test [3] were 30.1%, 27.1% and 10.6%, respectively.

As to `C[C@@H](NC(=O)NC(CCN1CCC2(CC1)CN(S(C)(=O)=O)c1ccccc12)c1ccc(Cl)c(Cl)c1)c1ccccc1` (stereo partly specified), the inhibition is 0.39% in test [1], 4.43% in test [2] and -3.56% in test [3].

Regarding `CC(C)CNCc1ccc(-c2ccc(CN(C(=O)NCCc3ccccc3)C3CCN(Cc4ccccc4)CC3)cc2)cc1`, the inhibition in test [1] is 71.6%; in test [2], 53.7%; in test [3], 47.2%.

`O=C(NC1CCN(CCN2CCC(c3cn(CCO)c4ccccc34)CC2)CC1)c1ccc(-c2ccc(C(F)(F)F)cc2)cc1`: the inhibition is -1.51% in test [1], 3.18% in test [2] and 0.94% in test [3].

Take `COc1ccc(C(=O)N2CCC(CN3CCOC(c4ccccc4)(c4ccccc4)C3)CC2)cc1`: the inhibition came out at 0.77% in test [1], 2.13% in test [2] and 2.45% in test [3].

Take `O=C(c1ccco1)c1cn(CCOc2ccccc2)c2ccccc12`: the inhibition in test [1] was 1.36%; in test [2] it was 1.5%; in test [3], -0.07%.

Regarding `CCCC(CNCc1cccc(OC(F)(F)C(F)F)c1)CNc1cc(=O)c2ccccc2[nH]1` (stereo unspecified), the inhibition in test [1] was -0.75%; in test [2], -0.41%; in test [3], -4.05%.

Consider `Cc1ccc(S(=O)(=O)N(C)c2ccccc2C(=O)Nc2ccccc2Oc2ccccc2)cc1`, for which the inhibition in test [1] was -0.78%; in test [2], -0.51%; in test [3] it was -3.37%.

As to `CCn1cc(C=C2Oc3c(ccc(O)c3CN3CCCCC3)C2=O)c2ccccc21`, the inhibition in test [1] was 5.49%; in test [2] it was 4.09%; in test [3], 3.27%.

Turning to `Cc1cc(-c2cccc(CNCCc3ccc(Cl)cc3)c2)cnc1N`, the inhibition in test [1] came to 6.5%; in test [2] it was 6.59%; in test [3], 7.77%.
